The subject of assay [1] is PRMT1 (protein arginine N-methyltransferase 1). In words: small molecules binding arginine methyltransferase PRMT1 – biochemical, small-molecule microarray, 635 nm fluorescence, primary screen (AID 1088).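 Also: binding of Prmt1 protein to compounds spotted on small-molecule microarray slides.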 The settings on record: higher = more signal.
Assay [2] is described as follows: growth effects on S. cerevisiae YJM789 – YJM789 clinical isolate, OD600, 24 h, basal, primary screen (AID 1089).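 Also: growth of clinical yeast isolate S. cerevisiae YJM 789 seeded 1000 cells per well; test concentration not given here.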 The settings on record: higher = more signal, called active from +8 up or from −8 down.
Assay [3] can be described thus: S. pombe growth modifiers, basal conditions – strain 972, OD600, 24 h, no modulator, primary screen (AID 1090).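 Also: basal condition with compound alone and no growth modifier present; test concentration not given here.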 The settings on record: S. pombe 972 growth, higher = more signal, called active from +8 up or from −8 down.
Assay [4] is described as follows: budding yeast growth modifiers under rapamycin – strain BY4716, OD600, 96 h, primary screen (AID 1091). Also: test concentration not given here. The settings on record: S. cerevisiae BY4716 + rapamycin, higher = more signal, called active from +8 up or from −8 down.
In assay [5] the target is Torsin-1A-interacting protein 2 (Homo sapiens) (UniProt Q8NFQ8). In words: small molecules binding lysate-expressed LULL1 – cell lysate, human LULL1 lysate, 635/667 nm fluorescence, primary screen (AID 1092).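 Also: probe is lysate of COS7 cells overexpressing human LULL1; score merges per-feature 667 nm fluorescence with signal-to-noise.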 To be noted: small-molecule microarray, hLULL1 lysate binding, 635 nm fluorescence; higher = more signal.
Torsin-1A-interacting protein 2 (Homo sapiens), sequence (Q8NFQ8 whole entry, looked up): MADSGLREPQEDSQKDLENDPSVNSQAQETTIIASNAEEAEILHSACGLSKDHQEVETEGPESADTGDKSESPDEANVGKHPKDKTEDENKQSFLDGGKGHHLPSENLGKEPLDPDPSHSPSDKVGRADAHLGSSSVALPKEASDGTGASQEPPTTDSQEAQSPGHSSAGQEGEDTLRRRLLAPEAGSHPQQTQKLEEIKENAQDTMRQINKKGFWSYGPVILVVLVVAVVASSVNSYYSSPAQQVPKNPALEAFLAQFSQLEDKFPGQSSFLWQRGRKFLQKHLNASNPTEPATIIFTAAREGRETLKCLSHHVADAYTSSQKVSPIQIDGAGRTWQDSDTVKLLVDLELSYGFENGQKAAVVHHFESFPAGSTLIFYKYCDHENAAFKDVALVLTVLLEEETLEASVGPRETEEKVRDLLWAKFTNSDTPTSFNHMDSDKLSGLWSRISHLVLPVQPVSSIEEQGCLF
The nature of assay [6]: optical density change of DRC41 E. coli – strain DRC41, OD650, 24 h, E. coli filamentation project, primary screen (AID 1093).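 Also: MC1000 strain lacking acrAB efflux and sulA so SOS filamentation is blocked; test concentration not given here.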 To be noted: E. coli DRC41 growth, higher = more signal, called active from +8 up or from −8 down.
The nature of assay [7]: probe aLefty2 binding to arrayed compounds – biochemical, biotinylated probe, 635/667 nm fluorescence, primary screen (AID 1094).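 Also: score merges spot fluorescence near 667 nm with spot signal-to-noise ratio.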 The settings on record: small-molecule microarray, higher = more signal.
The subject of assay [8] is Noggin (protein binding on small-molecule microarray). In words: small molecules binding Noggin protein – biochemical, 635/667 nm fluorescence, primary screen (AID 1095).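 Also: score merges 667 nm feature fluorescence with signal to noise over triplicate slides.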 To be noted: 635 nm fluorescence, higher = more signal.
In assay [9] the target is Neurogenic locus notch homolog protein 3 (Homo sapiens) (UniProt Q9UM47). In words: small molecules binding NOTCH3 protein – biochemical, 635/667 nm fluorescence, primary screen (AID 1096). To be noted: small-molecule microarray, 635 nm fluorescence, higher = more signal.
Neurogenic locus notch homolog protein 3 (Homo sapiens), sequence (Q9UM47 whole entry, looked up): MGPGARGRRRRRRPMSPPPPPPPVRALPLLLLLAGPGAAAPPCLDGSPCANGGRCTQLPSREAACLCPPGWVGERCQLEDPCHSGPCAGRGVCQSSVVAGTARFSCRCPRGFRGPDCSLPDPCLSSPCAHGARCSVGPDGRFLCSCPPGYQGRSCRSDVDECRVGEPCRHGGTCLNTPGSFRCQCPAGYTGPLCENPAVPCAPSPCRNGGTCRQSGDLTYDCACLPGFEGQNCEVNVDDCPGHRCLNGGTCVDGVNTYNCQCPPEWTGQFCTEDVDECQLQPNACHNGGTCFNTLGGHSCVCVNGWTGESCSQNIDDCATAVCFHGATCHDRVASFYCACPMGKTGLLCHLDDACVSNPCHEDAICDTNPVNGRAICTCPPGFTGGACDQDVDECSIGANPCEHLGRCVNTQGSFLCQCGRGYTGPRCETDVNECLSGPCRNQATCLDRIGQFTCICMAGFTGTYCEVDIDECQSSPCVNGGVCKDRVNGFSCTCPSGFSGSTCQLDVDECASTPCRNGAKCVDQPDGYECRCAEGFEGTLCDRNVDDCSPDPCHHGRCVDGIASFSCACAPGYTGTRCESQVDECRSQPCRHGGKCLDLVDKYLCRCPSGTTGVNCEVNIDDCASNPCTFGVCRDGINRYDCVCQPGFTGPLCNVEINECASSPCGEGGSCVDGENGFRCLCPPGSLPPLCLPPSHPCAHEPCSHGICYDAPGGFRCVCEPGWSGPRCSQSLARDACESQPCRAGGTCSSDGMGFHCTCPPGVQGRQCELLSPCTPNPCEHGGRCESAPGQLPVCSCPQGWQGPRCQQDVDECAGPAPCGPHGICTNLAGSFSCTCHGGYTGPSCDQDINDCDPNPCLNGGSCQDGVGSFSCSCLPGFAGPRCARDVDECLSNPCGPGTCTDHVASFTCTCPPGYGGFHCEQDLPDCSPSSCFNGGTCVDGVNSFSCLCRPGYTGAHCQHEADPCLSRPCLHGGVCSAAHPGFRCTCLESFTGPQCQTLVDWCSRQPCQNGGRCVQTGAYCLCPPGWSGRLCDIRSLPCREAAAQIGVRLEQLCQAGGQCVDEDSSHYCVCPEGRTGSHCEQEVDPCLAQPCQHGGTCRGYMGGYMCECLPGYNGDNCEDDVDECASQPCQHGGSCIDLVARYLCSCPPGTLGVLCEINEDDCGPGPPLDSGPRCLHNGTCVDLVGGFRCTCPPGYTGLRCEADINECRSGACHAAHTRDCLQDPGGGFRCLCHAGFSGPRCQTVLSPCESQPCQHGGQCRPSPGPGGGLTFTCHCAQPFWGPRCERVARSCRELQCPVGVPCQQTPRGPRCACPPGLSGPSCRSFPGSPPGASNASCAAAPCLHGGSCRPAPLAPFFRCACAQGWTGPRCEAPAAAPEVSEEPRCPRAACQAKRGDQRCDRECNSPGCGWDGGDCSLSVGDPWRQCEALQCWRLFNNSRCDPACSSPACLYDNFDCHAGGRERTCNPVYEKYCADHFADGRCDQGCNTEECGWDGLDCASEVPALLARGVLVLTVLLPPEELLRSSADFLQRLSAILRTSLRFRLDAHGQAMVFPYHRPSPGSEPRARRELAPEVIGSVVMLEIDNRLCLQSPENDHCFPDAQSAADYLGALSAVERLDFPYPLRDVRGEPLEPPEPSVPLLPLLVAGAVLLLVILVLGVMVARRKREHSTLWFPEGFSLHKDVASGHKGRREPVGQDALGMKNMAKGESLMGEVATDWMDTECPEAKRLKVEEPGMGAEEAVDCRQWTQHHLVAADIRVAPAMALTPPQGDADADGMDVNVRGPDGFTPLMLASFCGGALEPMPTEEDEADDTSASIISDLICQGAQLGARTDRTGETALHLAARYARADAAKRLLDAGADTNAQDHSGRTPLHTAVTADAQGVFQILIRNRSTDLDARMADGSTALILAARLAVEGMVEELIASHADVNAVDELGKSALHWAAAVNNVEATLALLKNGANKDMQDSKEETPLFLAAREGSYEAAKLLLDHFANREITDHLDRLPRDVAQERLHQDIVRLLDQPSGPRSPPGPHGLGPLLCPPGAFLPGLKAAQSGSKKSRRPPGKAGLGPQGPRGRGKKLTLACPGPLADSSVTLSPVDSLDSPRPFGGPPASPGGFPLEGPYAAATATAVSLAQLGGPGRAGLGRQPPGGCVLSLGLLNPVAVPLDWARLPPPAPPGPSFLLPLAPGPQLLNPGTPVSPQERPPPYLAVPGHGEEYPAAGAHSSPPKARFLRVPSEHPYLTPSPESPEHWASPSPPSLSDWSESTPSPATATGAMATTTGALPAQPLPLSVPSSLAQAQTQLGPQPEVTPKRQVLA
Assay [10] can be described thus: probe aEGFR binding to arrayed compounds – biochemical, biotinylated probe, 635/667 nm fluorescence, primary screen (AID 1097).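 Also: probe is a biotinylated anti-EGFR antibody binding compounds printed on slides; score combines fluorescence near 667 nm and signal to noise of each spot.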 To be noted: small-molecule microarray, higher = more signal.
In assay [11] the test system is Plasmodium falciparum Sir2 (PF13_0152, Sir2A). In words: Plasmodium falciparum Sir2A binding compounds – biochemical, small-molecule microarray, 635 nm fluorescence, primary screen (AID 1098).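 Also: score merges spot fluorescence intensity with its signal-to-noise ratio.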 To be noted: fluorescence 635 nm, higher = more signal.
Assay [12] can be described thus: probe aDKK1 binding to arrayed compounds – biochemical, biotinylated probe, 635/667 nm fluorescence, primary screen (AID 1099).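 Also: score merges 667nm spot fluorescence with signal to noise across triplicate slides; reference of the scale not given here.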 The settings on record: small-molecule microarray, higher = more signal.
A short description of assay [13]: probe aCHRDL2 binding to arrayed compounds – biochemical, biotinylated probe, 635/667 nm fluorescence, primary screen (AID 1100). To be noted: small-molecule microarray, higher = more signal.
Assay [14] can be described thus: change in splice reporter luminescence, either direction, cell-based, HEK293, spliceosome inhibition project, primary screen (AID 1101).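 Also: HEK293 cells carrying a splicing-competent luciferase reporter gene; test concentration not given here.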 To be noted: HEK293 splicing luciferase reporter, 24 h, higher = more signal, called active from +8 up or from −8 down.
The target of assay [15] is Fibroblast growth factor 10 (Homo sapiens) (UniProt O15520). In words: compounds binding fibroblast growth factor 10 – biochemical, small-molecule microarray, 635 nm fluorescence, primary screen (AID 1102). To be noted: FGF10 binding, fluorescence 635 nm, higher = more signal.
Fibroblast growth factor 10 (Homo sapiens), sequence (O15520 whole entry, looked up): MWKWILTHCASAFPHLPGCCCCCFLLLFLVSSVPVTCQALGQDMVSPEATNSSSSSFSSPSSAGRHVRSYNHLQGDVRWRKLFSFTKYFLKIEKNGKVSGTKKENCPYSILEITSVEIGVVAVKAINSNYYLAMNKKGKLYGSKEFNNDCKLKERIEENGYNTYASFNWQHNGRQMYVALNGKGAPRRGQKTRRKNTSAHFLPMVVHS
Assay [16] deals with glycogen synthase kinase-3 (GSK3A per assay name; protocol says GSK3B). In words: compounds binding glycogen synthase kinase-3 – biochemical, small-molecule microarray, 635 nm fluorescence, GSK3A, primary screen (AID 1103). Also: the record names both GSK3A and GSK3B. The settings on record: fluorescence 635 nm, higher = more signal.
Assay [17] has as its target Epidermal growth factor receptor (Homo sapiens) (UniProt P00533). In words: compounds binding epidermal growth factor receptor – biochemical, small-molecule microarray, 635 nm fluorescence, primary screen (AID 1104).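 Also: score merges 667 nm emission intensity with spot signal to noise over triplicate slides.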 To be noted: EGFR binding, higher = more signal.
Assay [18] concerns the target Follistatin-related protein 3 (Homo sapiens) (UniProt O95633). In words: compounds binding follistatin-related protein 3 – biochemical, small-molecule microarray, 635 nm fluorescence, primary screen (AID 1105).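 Also: score merges emission near 667 nm and signal to noise per printed spot across three slides.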 The settings on record: FSTL3 binding, higher = more signal.
Assay [19] concerns the target Dickkopf-related protein 1 (Homo sapiens) (UniProt O94907). In words: small molecules binding DKK1 protein – biochemical, small-molecule microarray, 635 nm fluorescence scan, primary screen (AID 1106).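 Also: score merges emission near 667 nm with signal to noise over three replicate slides.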 The settings on record: higher = more signal.
For assay [20], the system named is Inhibin beta A chain (activin A). In words: small molecules binding activin A – biochemical, small-molecule microarray, 635 nm fluorescence scan, primary screen (AID 1107).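 Also: mouse activin A protein probed at 4.33 µg/mL on printed slides; score merges bound-protein fluorescence near 667 nm with spot signal-to-noise.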 The settings on record: INHBA, higher = more signal.

Activity calls are given as the source filed them.

Dickkopf-related protein 1 (Homo sapiens), sequence (O94907 whole entry, looked up): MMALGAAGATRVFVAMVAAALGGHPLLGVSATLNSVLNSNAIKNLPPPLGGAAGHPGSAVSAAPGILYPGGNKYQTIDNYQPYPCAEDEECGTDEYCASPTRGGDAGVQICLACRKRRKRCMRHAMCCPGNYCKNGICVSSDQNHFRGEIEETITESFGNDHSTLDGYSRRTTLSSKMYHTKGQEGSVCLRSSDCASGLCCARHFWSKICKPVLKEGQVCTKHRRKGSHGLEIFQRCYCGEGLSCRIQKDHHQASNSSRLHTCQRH
Follistatin-related protein 3 (Homo sapiens), sequence (O95633 whole entry, looked up): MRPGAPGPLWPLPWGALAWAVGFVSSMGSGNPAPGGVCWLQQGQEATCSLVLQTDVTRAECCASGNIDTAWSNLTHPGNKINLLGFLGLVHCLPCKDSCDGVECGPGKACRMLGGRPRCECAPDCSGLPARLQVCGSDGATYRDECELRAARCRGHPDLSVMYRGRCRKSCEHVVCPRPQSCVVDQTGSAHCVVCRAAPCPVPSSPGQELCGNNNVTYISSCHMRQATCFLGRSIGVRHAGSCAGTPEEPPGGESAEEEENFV
Epidermal growth factor receptor (Homo sapiens), sequence (P00533 whole entry, looked up): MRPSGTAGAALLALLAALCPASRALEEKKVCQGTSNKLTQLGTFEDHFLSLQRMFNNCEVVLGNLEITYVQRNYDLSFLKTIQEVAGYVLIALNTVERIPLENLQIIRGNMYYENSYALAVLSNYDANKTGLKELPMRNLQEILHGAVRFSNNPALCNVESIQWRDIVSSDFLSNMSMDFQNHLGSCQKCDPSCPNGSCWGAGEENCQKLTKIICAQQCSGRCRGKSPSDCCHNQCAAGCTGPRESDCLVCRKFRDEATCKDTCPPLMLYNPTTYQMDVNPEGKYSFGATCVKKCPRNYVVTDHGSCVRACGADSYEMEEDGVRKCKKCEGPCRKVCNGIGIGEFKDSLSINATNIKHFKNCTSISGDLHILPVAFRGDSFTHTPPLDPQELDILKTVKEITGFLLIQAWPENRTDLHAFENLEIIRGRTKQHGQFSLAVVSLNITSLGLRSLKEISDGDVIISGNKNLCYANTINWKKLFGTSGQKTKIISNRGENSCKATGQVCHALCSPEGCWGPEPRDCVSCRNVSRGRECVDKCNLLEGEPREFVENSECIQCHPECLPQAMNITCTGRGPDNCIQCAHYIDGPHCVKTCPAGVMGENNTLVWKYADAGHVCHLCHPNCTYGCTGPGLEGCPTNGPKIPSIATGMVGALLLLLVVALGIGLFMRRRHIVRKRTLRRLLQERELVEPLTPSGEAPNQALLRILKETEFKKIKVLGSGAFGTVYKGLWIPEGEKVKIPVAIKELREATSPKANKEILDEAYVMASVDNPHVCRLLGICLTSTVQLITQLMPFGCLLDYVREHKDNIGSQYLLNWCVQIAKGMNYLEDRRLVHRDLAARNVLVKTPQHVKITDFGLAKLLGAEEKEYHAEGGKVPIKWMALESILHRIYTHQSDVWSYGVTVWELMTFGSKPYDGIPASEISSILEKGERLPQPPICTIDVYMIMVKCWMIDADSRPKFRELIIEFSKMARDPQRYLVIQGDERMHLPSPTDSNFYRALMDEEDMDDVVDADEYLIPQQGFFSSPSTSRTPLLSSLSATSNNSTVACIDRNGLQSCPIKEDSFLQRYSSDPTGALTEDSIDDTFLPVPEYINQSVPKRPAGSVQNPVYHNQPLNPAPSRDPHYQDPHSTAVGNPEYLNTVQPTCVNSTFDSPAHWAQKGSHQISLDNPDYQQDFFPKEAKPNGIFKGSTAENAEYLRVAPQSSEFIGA

`COCCOC(=O)N1C(=O)[C@@]2(c3cc(C#CCCO)ccc31)[C@H](c1ccc(OCCO)cc1)N1[C@H](c3ccccc3)[C@H](c3ccccc3)OC(=O)[C@H]1[C@@H]2C(=O)Nc1nc2ccccc2s1`: the composite z-score amounted to 1.42 in assay [1]; 1.26 in assay [5]; 0.151 in assay [7]; 1.13 in assay [8]; 1.08 in [9]; 0.197 in assay [10]. Moreover, the composite z-score was determined as 0.755 in [11]; 0.901 in assay [12]; 0.771 in [13]; 0.898 in [15]; 1.29 in [16]; 0.27 in [17]. The composite z-score in [18] was 1.24; in assay [19] it was 0.87; in assay [20], 0.854. Besides, the z-score in assay [2] was 1.61 (inactive); in assay [3] it was 1.26 (inactive); in [4], 2.48 (inactive); in [6] it was 0.235 (inactive); in [14] it was 1.06 (inactive).
In the case of `C#CCN(Cc1ccccc1Br)[C@H](/C=C/c1ccccc1)[C@@H](O)Cc1ccccc1`, the composite z-score was -0.384 in assay [1]; 0.98 in assay [5]; 0.195 in assay [7]; -1.24 in [8]; -0.623 in [9]; -0.397 in assay [10]. Besides, the composite z-score in assay [11] was -0.699; in assay [12], 0.12; in assay [13], 0.857; in [15], -0.636; in [16], -0.705; in assay [17], -1.45. The composite z-score in [18] is -1.21; in assay [19] it was -1.42; in [20], 1.35. Also, the z-score was 0.737 (inactive) in assay [2]; -12.7 (active) in assay [3]; 1.38 (inactive) in [4]; 1.44 (inactive) in [6]; -1.51 (inactive) in assay [14].
As for `O=C1OCCC=C[C@H]2OC34C=CCN(Cn5nnc6ccccc65)C(=O)[C@H]3N(CCCO)C(=O)[C@@H]4C12` (stereo not given in full), the composite z-score is -1.72 in assay [1]; -1.7 in [5]; -0.209 in [7]; -0.677 in [8]; -0.99 in assay [9]; -0.264 in [10]. The composite z-score in assay [11] was -0.783; in [12] it was -0.264; in assay [13] it was 0.0963; in assay [15], -0.583; in [16], -0.789; in assay [17], -0.72. For the same compound, the composite z-score in assay [18] was -1.46; in [19], -0.454; in assay [20] it was 0.148. Besides, the z-score in [2] is 0.0799 (inactive); in assay [3] it was -0.973 (inactive); in [4] it was -0.342 (inactive); in assay [6] it was 1.81 (inactive); in [14] it was -1.05 (inactive).
Turning to `CCCCCN1CC=CC23O[C@@H]4/C=C\CCCOC(=O)C4[C@H]2C(=O)N(C(C)CO)[C@@H]3C1=O` (stereo not given in full), the composite z-score was 1.14 in [1]; 1.86 in assay [5]; -0.125 in assay [7]; -1.33 in [8]; -0.365 in assay [9]; -0.213 in [10]. Also, the composite z-score in [11] was 2.01; in assay [12], -0.339; in assay [13] it was 0.525; in [15], -1.43; in assay [16], -1; in assay [17], -1.07. Further, the composite z-score was -0.706 in assay [18], -0.964 in [19] and -0.57 in assay [20]. Moreover, the z-score was -0.145 (inactive) in [2]; -1.52 (inactive) in assay [3]; -0.744 (inactive) in [4]; 0.815 (inactive) in assay [6]; 0.1 (inactive) in assay [14].
As to `Cc1ccc(F)cc1S(=O)(=O)N[C@@H]1CCN(Cc2ccc(Br)cc2)C1`, the composite z-score in assay [1] is -0.268; in assay [5], -1.04; in assay [7] it was -0.161; in [8], 1.21; in assay [9], 0.895; in assay [10], -0.0455. Further, the composite z-score in [11] was 0.0002; in assay [12], -0.16; in assay [13], -0.418; in [15], 0.69; in assay [16], -0.751; in [17] it was 0.529. Also, the composite z-score in assay [18] worked out at 0.752; in assay [19], 0.677; in assay [20], 0.359. Besides, the z-score was -1.47 (inactive) in assay [2]; -17.4 (active) in assay [3]; -1.73 (inactive) in assay [4]; -1.12 (inactive) in assay [6]; -1.12 (inactive) in [14].
